Assay outcomes: PubChem, National Center for Advancing Translational Sciences (NCATS)
SW480 rerep – A quantitative high throughput screen for small molecules that induce DNA re-replication in SW480 colon adenocarcinoma cells | SW480 DNA re-replication, Hoechst DNA content imaging, 48 h | Potency, µM (series often up to 46.1 µM), actives largely listed as activators | hit rate 1.8% among 340,000 | AID 624297, 2012; note: nearly all actives have a fitted effect of over 55% in size
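Hoechst fluorescence of nuclei (405 nm excitation, 500-530 nm emission) measured by plate-scanning imager after 48 hr compound exposure at 37 C; re-replication scored as increased number of nuclei with elevated intensity.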
KB-V1 MDR tox – qHTS assay for MDR1-selective chemotherapeutics: Primary screen using the drug-selected MDR subline cells KB-V1. KB-V1 MDR cells viability, CellTiter-Glo, 72 h. Potency, µM (doses to about 46.1 µM), most hits filed as cytotoxic. hit rate 3.4% among 400,000. AID 1347076, 2019; note: nearly all actives have a fitted effect of over 60% in size
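Luminescent ATP read-out (CellTiter-Glo, 10 min) measures survival of drug-selected KB-V1 MDR cells after 72 h, 37 degrees C compound exposure. Medium: phenol-red-free DMEM, 10% FBS. Values from fitted concentration-response curves.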
KB-3-1 tox – qHTS assay for MDR1-selective chemotherapeutics: Primary screen using the parental adenocarcinoma cell KB-3-1; hit rate 1.4% among 400,000; Potency, µM (highest dose often 46.1 µM), hits mostly cytotoxic; KB-3-1 viability, CellTiter-Glo ATP luminescence, 72 h; note: nearly all actives have a fitted effect of over 60% in size
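Cytotoxicity measured as CellTiter-Glo luminescence after 72 h at 37 C. Compound titrations were pinned onto drug-naive KB-3-1 parental adenocarcinoma cells grown in DMEM with 10% FBS, and normalized data fitted to concentration-response curves.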
IL1B secr inh – qHTS for Inhibitors of Inflammasome Signaling: IL-1-beta AlphaLISA Primary Screen; THP-1 LPS/ATP IL-1B secretion, AlphaLISA, 16 h; active compounds read low; activity change, % at 57.5 µM; hit rate 4.7% among 360,000; in the data active = activity change below about -50%; inconclusive = mostly about -30% to -49%
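Secreted IL-1B measured by AlphaLISA bead assay after 16 h compound exposure of THP-1 cells; compounds (final up to 57.5 uM) added 1 h before LPS (250 ng/mL) and ATP (1.25 mM) stimulation; lower signal means less secretion.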
MCF10A rerep – A quantitative high throughput screen for small molecules that induce DNA re-replication in MCF 10a normal breast cells. Potency, µM (titrated, usually from 46.1 µM), hits mostly activators. MCF 10A DNA re-replication, Hoechst nuclear intensity, 48 h. hit rate 2.9% among 350,000; note: nearly all actives have a fitted effect of over 50% in size
Of the large screens only hits and unclear results are named; the others gave an inactive call; ! = not confirmed by another sample. Shown are actives, neighbours in structure and some others; about 9.9% of the full set was active somewhere. Unless noted, calls come from the whole dose curve; as a rule, active = well fitted curve in the direction sought with a large enough effect; inconclusive = small, poorly fitted or top-dose-only effect, or another doubt; inactive = no such curve, though single readings can be large; an effect the other way counts as inactive or inconclusive.

COc1cccc(CN(C)C(=O)CSc2nc3ccccc3[nH]2)c1OC	KB-V1 MDR tox 16µM
O=C(O)c1ccc(CN2C(=O)c3ccc(C(=O)O)cc3C2=O)cc1	none
CC(C)(C)C(=O)N1CCN(c2ccc(NC(=O)c3ccco3)cc2)CC1	IL1B secr inh inconclusive
CC1(C)[C@@H](O)CC[C@]2(C)C3C(O)C=C4[C@H]5C[C@@](C)(CO)CC[C@]5(C)CC[C@]4(C)[C@]3(C)CC[C@@H]12 (stereo partly specified)	MCF10A rerep 13µM
COc1cc(NC(=O)c2ccc3c(c2)OCO3)c2ncccc2c1	MCF10A rerep inconclusive
CC(=O)n1cc(N(C(=O)CCl)c2ccccc2)c2ccccc21	SW480 rerep 1.6µM, KB-V1 MDR tox inconclusive, KB-3-1 tox inconclusive, IL1B secr inh -92, MCF10A rerep 16µM
COc1ccc2sc(NC(=O)NC(=O)c3c(Cl)cccc3Cl)nc2c1	IL1B secr inh -88.5, MCF10A rerep inconclusive
COc1cc(OC)cc(C(=O)N(Cc2ccco2)Cc2cccs2)c1	none (no result: SW480 rerep, IL1B secr inh, MCF10A rerep)
CN(c1ccccc1)c1ccc(/C=C(\C#N)c2nnc3n2CCCCC3)cc1[N+](=O)[O-]	KB-V1 MDR tox 10µM, KB-3-1 tox inconclusive, IL1B secr inh -106, MCF10A rerep inconclusive
COc1ccccc1NC(=O)Cn1cc(C(=O)c2ccco2)c2ccccc21	IL1B secr inh -50
CN(C)CCN=Cc1c(O)n(-c2ccc(S(=O)(=O)N3CCOCC3)cc2)c(=O)c2ccccc12	SW480 rerep 18µM
C#CCOc1c(/C=C\c2nc(O)c([N+](=O)[O-])c(=O)[nH]2)cc(Br)cc1OC	none
Cc1nc2c(-c3ccc(F)cc3)c(C)nn2c(C)c1CCC(=O)Nc1ccccc1F	SW480 rerep inconclusive, KB-V1 MDR tox inconclusive, MCF10A rerep inconclusive
OC(c1cc(-c2ccc(Cl)cc2)nc2ccccc12)C1CCCCN1 (stereo unspecified)	SW480 rerep inconclusive, IL1B secr inh -78
CC1=CC(=O)C(C(C)C)=C/C1=N/OS(=O)(=O)c1ccccc1	SW480 rerep 0.73µM, KB-V1 MDR tox 21µM, KB-3-1 tox inconclusive, IL1B secr inh -101, MCF10A rerep 2.9µM
Cc1cc(C)cc(S(=O)(=O)c2cn(C)c3cc(N4CCN(C)CC4)c(F)cc3c2=O)c1	KB-V1 MDR tox inconclusive, MCF10A rerep 23µM
CCCCN(C=O)c1c(CC)nc2ccc(C(=O)NCCCN3CCCC3=O)cn12	none (no result: SW480 rerep, MCF10A rerep)
Cc1cccc(C)c1N1CCN(C(c2cc3ccccc3o2)c2nnnn2C(C)(C)C)CC1 (stereo unspecified)	KB-V1 MDR tox 2.59µM, KB-3-1 tox 5.8µM (no result: SW480 rerep, MCF10A rerep)
COc1ccc(C(=O)N/C(=C\c2cn(C)c3ccccc23)C(=O)OCC(C)C)cc1	SW480 rerep inconclusive
Cc1c(C(=O)Nc2ccc(F)cc2)oc2ccc(S(=O)(=O)N3CCCCCC3)cc12	none (no result: SW480 rerep, IL1B secr inh, MCF10A rerep)
Cc1ccccc1NC(=S)NC(NC(=O)c1ccccc1C)C(Cl)(Cl)Cl (stereo unspecified)	none
COc1cc(Cl)c(NC(=O)CCS(=O)(=O)c2ccc3c(c2)NC(=O)CO3)c(OC)c1	KB-V1 MDR tox inconclusive (no result: SW480 rerep, IL1B secr inh, MCF10A rerep)
CCCC[n+]1c(C)sc2ccc(C)cc21	none
O=S1(=O)C[C@H](N2CC[C@@H](O)C2)[C@@H](COCc2ccccc2)N1	none (no result: SW480 rerep, MCF10A rerep)
O=C(CN1CCN(Cc2ccccc2)CC1)N/N=C/C=C/c1ccccc1[N+](=O)[O-]	none
O=C(NCCN1CCOCC1)/C(=C/c1ccc(Cl)cc1)NC(=O)c1ccccc1	IL1B secr inh inconclusive
Cc1nc2c(=O)n(C)c(=O)n(C)c2nc1Cl	SW480 rerep inconclusive, KB-V1 MDR tox inconclusive, KB-3-1 tox 14.6µM, IL1B secr inh -98.5, MCF10A rerep 1.84µM
CN(C)CCCN1c2ccccc2Sc2ccc(Cl)cc21	SW480 rerep inconclusive, KB-V1 MDR tox 13µM!, KB-3-1 tox inconclusive, MCF10A rerep inconclusive
COc1ccc(C(CCNCc2ccc(N(C)C)cc2)c2ccccc2)cc1 (stereo unspecified)	SW480 rerep 18µM, KB-V1 MDR tox inconclusive, IL1B secr inh -101, MCF10A rerep inconclusive
Cc1ccc(/C=N/NC(=O)c2nnn(-c3nonc3N)c2-c2ccc3c(c2)OCO3)s1	KB-V1 MDR tox inconclusive
c1ccc2c(c1)nnn2-c1ncnc2sc3c(c12)CCCC3	KB-V1 MDR tox 16.4µM
COc1ccc(NCc2n[nH]c(=O)c3ccccc23)cc1	MCF10A rerep inconclusive
O=C(CSC(=S)N1CCOCC1)Nc1nc(-c2ccccc2)c(-c2ccccc2)o1	none
COc1cc([N+](=O)[O-])ccc1NC(=O)CCCOc1cc(C)ccc1C	KB-V1 MDR tox inconclusive
O=S(=O)(Nc1ccccn1)c1ccc(Cl)c2ccccc12	none
O=C(CSC(=S)N1CCCCC1)Nc1nc(-c2ccccc2)c(-c2ccccc2)o1	KB-V1 MDR tox 23µM
COc1ccc(-c2cn[nH]c2-c2ccc(OCC(=O)NN)cc2O)cc1OC	none
Cc1ccc(-c2csc(=S)n2CC(=O)OCC(=O)NC(C)C(C)C)cc1 (stereo unspecified)	KB-V1 MDR tox 16µM, MCF10A rerep inconclusive
O=C1C2CC=CCC2C(=O)N1c1ccc(NCCc2ccc(O)cc2)c([N+](=O)[O-])c1 (stereo unspecified)	KB-V1 MDR tox inconclusive, IL1B secr inh -82.8
CC(=O)Nc1ccc(S(=O)(=O)NC(C(=O)O)C(C)O)cc1 (stereo unspecified)	KB-V1 MDR tox inconclusive
Nc1ccc(CC(N)c2csc(Nc3cc(Oc4ccccc4)ncn3)n2)cc1 (stereo unspecified)	IL1B secr inh -85 (no result: SW480 rerep, MCF10A rerep)
O=S(=O)(NCCC1=CCCCC1)c1ccc(OC(F)(F)F)cc1	IL1B secr inh -91, MCF10A rerep inconclusive
O=[N+]([O-])/C=C\c1ccc(N2CCOCC2)cc1	SW480 rerep 15µM, KB-V1 MDR tox inconclusive, KB-3-1 tox inconclusive, IL1B secr inh -80
COCc1nnc(NC(=O)c2ccc(S(=O)(=O)N3CCCc4ccccc43)cc2)o1	SW480 rerep inconclusive, KB-V1 MDR tox inconclusive, KB-3-1 tox inconclusive, MCF10A rerep 16.4µM
Oc1ccc2ccccc2c1/C=N/Nc1ccccc1	KB-3-1 tox inconclusive
N#CC1=C(N)Oc2cc(O)c(C=Nc3ccccc3)cc2C1c1ccccc1 (stereo unspecified)	MCF10A rerep 4.11µM
O=C(c1ccc(S(=O)(=O)Cc2cc(F)ccc2F)c([N+](=O)[O-])c1)N1CCCCC1	SW480 rerep inconclusive, KB-V1 MDR tox inconclusive, IL1B secr inh -110
Cc1ccc(NC(=O)N2CCc3c(sc4c3CCCC4)C2c2ccccc2)cc1F (stereo unspecified)	none (no result: SW480 rerep, IL1B secr inh, MCF10A rerep)
Fc1ccc2nc(Nc3nc4c(F)cccc4s3)sc2c1	KB-V1 MDR tox inconclusive, MCF10A rerep inconclusive (no result: SW480 rerep)
Cc1ccc(/C=C2/SC(=S)N(CCCC(=O)Nc3ccc(O)cc3)C2=O)cc1	SW480 rerep inconclusive, KB-V1 MDR tox inconclusive, KB-3-1 tox inconclusive, IL1B secr inh -62, MCF10A rerep inconclusive
CCOC(=O)CC(NC(=O)c1ccco1)c1ccc(OC)cc1 (stereo unspecified)	KB-V1 MDR tox 23µM
O=C(Cn1nnc(-c2ccccc2-n2cnnn2)n1)N1CCCCC1	none
Cc1[nH][nH]c(=O)c1C(c1c(C)[nH][nH]c1=O)c1cn(Cc2ccc(Cl)c(Cl)c2)c2ccccc12	SW480 rerep 9.2µM, KB-V1 MDR tox 13µM, KB-3-1 tox 23µM, IL1B secr inh -98, MCF10A rerep inconclusive
CCN(CC)S(=O)(=O)c1cc(C(=O)Nc2nncs2)c(Cl)cc1Cl	SW480 rerep inconclusive, KB-V1 MDR tox inconclusive, IL1B secr inh -84, MCF10A rerep inconclusive
Cc1csc(SCC(=O)NCc2ccccc2)n1	none
CCc1nnc(NC(=O)CSc2nnc(-c3ccccc3NC(=O)c3ccccc3)o2)s1	SW480 rerep inconclusive, KB-V1 MDR tox inconclusive, MCF10A rerep inconclusive
CCCCOC(=O)c1ccc(NC(=O)Cn2nnc3sc4c(c3c2=O)CCCC4)cc1	none (no result: SW480 rerep, IL1B secr inh, MCF10A rerep)
